Screening results: PubChem, National Center for Advancing Translational Sciences (NCATS)
RORg inh: inhibitors of mouse ROR gamma transcriptional activity. Drosophila S2 Gal4-RORgamma UAS-luciferase reporter, 20 h. Potency, µM (series often up to 53.6 µM), for the others: top-dose activity change, negative = inhibition, usual class: inhibitors. 5.4% of 310,000 active; also: potency is read from the fitted curve at half-maximal effect; % is scaled to controls: 0 for no effect and ±100 for the full control effect; nearly all actives have a fitted effect of over 60% in size
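Schneider cells (Drosophila), stable Gal4 DBD–ROR gamma + UAS-luc; 1 hr cmpd preincubation; Cu2+ induction 700 uM final; 20 hr ambient; luminescence.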
ERG Ets-DNA blk: blocks human ERG Ets domain binding to DNA; fluorescence polarization, His-ERG Ets domain / labelled DNA; Potency, µM (series often up to 76.9 µM), for inactives: at the highest dose FP activity, negative = inhibition, usual class: inhibitors; 0.028% of 370,000 active; AID 624246; active = well fitted inhibition curve with a large enough effect in the polarisation, with a control signal flat; inconclusive = small, poorly fitted or top-dose-only effect, or effect the other way, or a change in a side signal; inactive = no such curve, though single readings can be large or run the other way; the % refers to the polarisation;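 also: polarization taken with two DNA probes labelled with fluorescein and Texas red; potency is read from the fitted curve at half-maximal effect; % of control where 0% means no effect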
Target sequence (P11308 whole entry, looked up, the tested form may be a part): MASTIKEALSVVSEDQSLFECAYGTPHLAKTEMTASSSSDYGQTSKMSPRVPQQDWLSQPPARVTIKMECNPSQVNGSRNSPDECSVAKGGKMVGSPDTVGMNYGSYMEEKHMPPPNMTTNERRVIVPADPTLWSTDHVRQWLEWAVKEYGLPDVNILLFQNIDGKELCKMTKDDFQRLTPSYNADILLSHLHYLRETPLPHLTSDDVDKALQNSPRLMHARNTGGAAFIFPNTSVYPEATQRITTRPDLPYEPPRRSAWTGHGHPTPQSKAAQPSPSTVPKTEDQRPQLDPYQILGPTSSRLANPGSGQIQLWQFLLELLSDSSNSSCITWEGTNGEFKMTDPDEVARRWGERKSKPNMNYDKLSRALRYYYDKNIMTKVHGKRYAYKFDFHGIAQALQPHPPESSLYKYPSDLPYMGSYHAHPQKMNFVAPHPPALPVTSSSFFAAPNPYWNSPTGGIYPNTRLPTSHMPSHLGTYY
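His-tagged ERG Ets domain (1 uM in the protein solution; 300mM KCl, 50mM Tris-HCl, 1mM EDTA, 1mM DTT, pH 7.5) received compound, then a probe mix of 5 nM fluorescein-DNA and 100nM Texas-615-DNA. Fluorescence polarization was read for both dyes.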
Giardia kill: Giardia lamblia killing | Giardia lamblia trophozoite viability | activity change, % at 7.66 µM, hits read low | 0.15% of 340,000 active | AID 540267; in the data active = activity change below about -80%; inconclusive = between about -30% and that limit;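 also: parasites exposed to compound for two days anaerobically before the ATP read; % is scaled to controls: 0 for no effect and ±100 for the full control effect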
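Anaerobic 48 hrs incubation at 37 deg C of 100 trophozoites/well with test compounds; ATPLite 1-Step luminescence, 15-30 min RT, reports cellular ATP as viability.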
a7 integrin act: activators of alpha7 integrin expression for muscular dystrophy; Potency, µM (titrated, usually from 38.3 µM), without a hit: at the top dose activation, most hits filed as activators; 0.064% of 350,000 active; alpha7betagal myoblasts, beta-gal FDG fluorescence, 48 h;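 also: potency is read from the fitted curve at half-maximal effect; 100% = response of the positive control SU9516; nearly all actives have a fitted effect of over 60% in size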
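alpha7betagal+/- myoblasts (passage 13, 250/well) treated 48 h at 37C with compounds at 1:260 dilution of DMSO stock. Lysed, then beta-galactosidase activity read as FDG fluorescence (ex 480/em 540) after 30 min, with pre-read for autofluorescence.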
Gal4-VP16 FLuc: counter-screen for ROR gamma inhibitors: Gal4-VP16 reporter | Drosophila S2 Gal4-VP16 UAS-luciferase, luminescence, 20 h | Potency, µM (highest dose often 53.6 µM), without a hit: at the highest dose activity, negative = inhibition, hits mostly inhibitors | 3.5% of 310,000 active;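 also: Gal4-VP16 expression switched on by copper sulfate through the metallothionein promoter; potency is read from the fitted curve at half-maximal effect; % is scaled to controls: 0 for no effect and ±100 for the full control effect; nearly all actives have a fitted effect of over 50% in size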
Numbers without * were called inactive; ? = inconclusive; . = not tested or not shown; [ ] = dose if it differs, or a comment. Many of the other results were omitted from the sample, so hits are more common in it than they were. Unless noted, calls follow the shape of the dose curve; as a rule, active = well fitted curve in the direction sought with a large enough effect; inconclusive = small, poorly fitted or top-dose-only effect, or another doubt; inactive = no such curve, though single readings can be large; an effect the other way counts as inactive or inconclusive.

SMILES	RORg inh	ERG Ets-DNA blk	Giardia kill	a7 integrin act	Gal4-VP16 FLuc
COc1cccc(NS(=O)(=O)c2ccc3c(c2)CCN3C(C)=O)c1	?	14%	6	-18%	16µM*
COc1ccc(Cl)cc1NC(=O)C(OC)c1ccccc1 (centres undefined)	1%	-4%	2	-31%	-1%
O=C(NN=C1CCN(Cc2ccccc2)CC1)c1ccccc1	-39%	-10%	-2	31%	7%
Cc1ccn2cc(CC(=O)O)nc2c1	-12%	-26%	12	-4%	-2%
COc1ccc(NC2=NCCCCC2)cc1	6%	-1%	-11	2%	-3%
COc1ccc(OC)c(NC(=O)Nc2ccc3[nH]ccc3c2)c1	.	-1%	-15	1%	.
COc1ccc(OC)c(NC(=O)C(=O)NNC(=O)C23CC4CC(CC(C4)C2)C3)c1	2.5µM*	-7%	4	-7%	?
Fc1ccc(/C=N/n2c(C3CCCCC3)n[nH]c2=S)cc1	3.5µM*	-5%	-15	-19%	7.9µM*
Cc1ccc(-n2cc(-c3ccc([N+](=O)[O-])cc3)[nH]c2=S)c(C)c1	1.3µM*	12%	-16	-17%	6.3µM*
CCOc1ccc(CC2S/C(=N/c3ccccn3)NC2=O)cc1 (centres undefined)	3.2µM*	.	-6	-29%	5µM*
COc1cc(CNC(=O)C2CC2)ccc1OCc1ccccc1	32µM*	0%	2	-11%	-6%
COc1ccc(-n2cc(-c3ccc(Cl)cc3)[nH]c2=S)cc1	-42%	0%	15	-28%	4%
Cn1c(CNC(=O)c2ccccc2F)nnc1SCC(=O)c1ccccc1	-4%	1%	3	3%	9%
CCOC(=O)c1cc(CC)sc1NC(=O)CN1CCN(C(=O)c2ccco2)CC1	?	18%	-15	-14%	-6%
O=C(Nc1ccc(-c2nc3ccc(NC(=O)c4cccs4)cc3[nH]2)cc1)c1cccs1	13µM*	.	13	-43%	?
O=C(Nc1ccnn1C1CCN(C(=O)c2cnsn2)CC1)c1cccc(F)c1	9%	-5%	-7	-25%	-6%
CC(C)C[C@@H](CO)N1CCN(Cc2cccnc2)CCC1=O	-21%	3%	39	18%	-26%
Cc1nc2ccc(Nc3ccncc3)cc2s1	-3%	2%	3	-9%	1%
Cc1cc(C)cc(C(=O)n2nc(C)c(S(=O)(=O)N3CCCCCC3)c2C)c1	.	-4%	.	.	.
COc1cccc(OC)c1C(=O)NC(=S)NNC(=O)[C@H]1C[C@@H]1c1ccccc1	4µM*	9%	6	2%	-16%
COc1ccc(Nc2oc(/C=C/c3ccc(OC)c(OC)c3)nc2C#N)cc1	.	2%	.	.	.
S=C(NCCc1cccc(Cl)c1)NCc1ccccc1	8.9µM*	.	.	.	?
CCN1C(=O)/C(=C\C=C2/C=CC=CN2CC)SC1=S	8.9µM*	120%	11	-24%	?
CCCN1C(=O)C2(C(C(=O)c3ccc(C)o3)=C(O)C(=O)N2CCCOC)c2ccccc21 (centres undefined)	13%	4%	0	-14%	18%
CC(SC1=NCCS1)C(=O)Nc1nnc(-c2ccc(Cl)cc2)s1 (centres undefined)	5µM*	9%	10	-10%	8.9µM*
SMILES	RORg inh	ERG Ets-DNA blk	Giardia kill	a7 integrin act	Gal4-VP16 FLuc
COc1ccc(C2SCCN2C(=S)Nc2ccc(Cl)cc2)cc1 (centres undefined)	13µM*	4%	8	-16%	?
Fc1ccc(N2CCN(c3nc4ccccc4c4nc(-c5cccnc5)nn34)CC2)cc1	.	2%	.	.	.
CN(C(=S)SCc1ccccc1)C1CCS(=O)(=O)C1 (centres undefined)	?	4%	8	-8%	-1%
C/C(Cn1nnc([N+](=O)[O-])n1)=N\NC(=O)c1ccc(O)cc1	2.8µM*	-2%	?	-19%	7.9µM*
CCn1c(CSc2ncn[nH]2)nc2cc(C(=O)O)ccc21	-4%	35µM*	32	?	2%
COc1ccc(Cl)cc1NC(=O)c1ccccc1C	-2%	-2%	4	6%	28%
Cc1ccc(Sc2nnc(Cc3ccccc3)c3ccccc23)cc1	13µM*	-9%	-4	-56%	?
O=c1c2ccccc2nc(-c2ccco2)n1Cc1ccccc1	19%	1%	5	0%	?
NNC(=S)NCc1cccnc1	8.9µM*	-3%	-12	-25%	?
Cc1n[nH]c(=S)n1-c1ccc(Cl)cc1	?	1%	18	-2%	-9%
CCc1c(C)nc2ncnn2c1NCCc1ccccc1	?	5%	2	-9%	?
COc1ccc(NS(=O)(=O)c2ccc3c(c2)OCCO3)cc1OC	?	2%	-22	-36%	7.1µM*
Cc1scc(-c2n[nH]c(=S)n2C(C)c2ccccc2)c1C (centres undefined)	4µM*	-7%	-9	-13%	7.1µM*
O=C(CCC(=O)Nc1ccc(F)cc1)N/N=C/c1cc([N+](=O)[O-])ccc1O	10µM*	2%	3	0%	-11%
CNC(=S)N/N=C(\C)c1ccc2c(c1)OCCO2	2.8µM*	6%	10	-13%	8.9µM*
Cc1cccc(NC(=S)N/N=C/c2ccc(Cl)c([N+](=O)[O-])c2)c1	1.6µM*	-6%	-1	-3%	4µM*
Cc1cccc(S(=O)(=O)c2cn(C)c3cc(N4CCN(c5ccc(F)cc5)CC4)c(F)cc3c2=O)c1	.	-3%	.	.	.
CCC1(C(=O)OC)CCc2c(cc(OC)c3ccccc23)C1=O (centres undefined)	-21%	3%	9	-6%	6%
COc1ccc(-c2csc(NC(=O)CN3C(=O)CCC3=O)n2)cc1	12%	1%	-13	32%	1%
CCN(CC)c1ccc(/C=N/NC(=O)c2ccc(Br)o2)cc1	?	-11%	-15	10%	?
O=C(NCC1CCCO1)c1ccc2[nH]c3c(c2c1)CCCC3 (centres undefined)	.	-4%	-14	27%	.
C/C(=N\NC(=O)c1ccccc1)c1ccc(N2CCOCC2)cc1	-1%	-2%	-13	-4%	4%
COc1ccc(NC(=S)N2CCN(c3ccccc3)CC2)c(OC)c1	-23%	8%	-2	3%	-2%
C=CCN=c1scc(C)n1/N=C/c1ccc(O)c(O)c1	18µM*	9%	-2	12%	-3%
O=C(CCl)Nc1cccc(S(=O)(=O)N2CCCCCC2)c1	35µM*	3%	3	-50%	?
CCS(=O)(=O)c1nc(S(=O)(=O)c2ccc(Cl)cc2)c(N2CCC(C(N)=O)CC2)s1	5%	-4%	5	-44%	-6%
CCc1ccc(/C=N\NC(=O)c2ccc(Br)o2)s1	1.6µM*	7%	-6	-26%	5µM*
